According to the emibetuzumab library of Makowski et al. (2022):
The list shows a part of the results. How many sequences the whole screen found active is unknown.

B1: VH:VL chains; a variant is named by its letters at X, in order (parent)
chain 1: QVQLVQSGAEVKKPGASVKVSCKASGYTFTDYXMHWVRQAPGQGLEWMGXVNPNXXXTTYNQKFEGRVTMTTDTSTSTAYMELRSLRSDDTAVYYCARXNXLDXWGQGTTVTVSS
chain 2: DIQMTQSPSSLSASVGDRVTITCSVSSSVSSIYLHWYQQKPGKAPKLLIYSTSNLASGVPSRFSGSGSGTDFTLTISSLQPEDFATYYCQVYSGYPLTFGGGTKVEIK

Variants of: B1
Assay: yeast display scFab, FACS + sequencing
Settings: with MET
Summary of the method: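 A heavy-chain CDR mutant scFab library on yeast was enriched magnetically with HGFR-Fc-coated Protein A beads for two rounds and then by FACS after labelling with 1 nM HGFR-Fc and anti-Myc in PBSB with 1% milk for 3 h at room temperature, gating the top 50% antigen-positive cells. Antigen binding was judged positive if a sequence turned up in both antigen-positive deep-sequencing samples and negative if it turned up only in the input.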

Variant	antigen binding call
YTGEADAS	no binding
SAERSAAF	no binding
DAGGASSA	no binding
SEEEGSGV	no binding
YRERGALS	binds
YTTGGYLV	no binding
YRGGDYLV	binds
YEGGGDLV	no binding
YRGGDDLV	no binding
YRGGDYSV	no binding
YRGGGYLV	binds
DETEGDVF	no binding
VKGEGDVY	no binding
VEERDDWF	no binding
SAGGGAGD	no binding
SETGAALD	no binding
SRGGAAWA	no binding
SEARSALA	binds
SRGGSALA	binds
SRGKGDAD	no binding
SEARSDLA	no binding
SEARSSLA	no binding
SRGGGALD	binds
SRGKGALD	binds

Variant	antigen binding call
SRGGDDVA	no binding
DGGRGDGA	no binding
AKTGNDVA	no binding
YRAGDALD	binds
DRAGDALD	binds
DRREDALD	binds
YRAEGALD	binds
DTTGSALD	no binding
DRAGDSLD	no binding
DAGAADVV	no binding
DRGGDDVD	no binding
YRAGGDAD	binds
YATAADAD	no binding
YRRRGVAD	binds
YTGGNDAD	no binding
VRRRGAAD	binds
VGGGGAAD	no binding
ARRTDVAD	binds
AREGDAGD	no binding
AARADSAD	no binding
FERRAFGY	no binding
YRRKGDAD	no binding
YRRGGAAD	binds
YRRRGAAD	binds

Variant	antigen binding call
YRRRGDAD	binds
AAARNFLF chain 1 V68I	no binding
SEARSSAS	no binding
DEGGTDSF	no binding
VKGASDVV	no binding
DTGGGAGA	no binding
VRGRGYAA	binds
YKGRGYVA	no binding
YRGRGYAA	binds
YKGRGYAA	binds
YRGKGYAA	binds
VRGTGYAS	no binding
VRGRGFAA	no binding
VTTRAASV	no binding
SREEGFSV	no binding
YEGRGDVA	no binding
VRAGGDLA	no binding
YRGRGVAA	binds
YGGGGAVA	no binding
YGGRGAVA	binds
VRGRGDLA	binds
VTGRGDLA	no binding
YRAGGYAA	binds
SETKGDVY	no binding

Variant	antigen binding call
DREEGFSV	no binding
AAGGDYVF	no binding
VTEGDAGD	no binding
YRRGGAWS	binds
YERRGSWS	no binding
YRRRGYSS	binds
YAKADYSS	no binding
YRRRGSWS	binds
VERRGSWS	no binding
YRRRGAWS	binds
VTRGDVWV	no binding
VTGTGDVV	no binding
SEGTGAGV	no binding
YRRRGSLS	binds
YRRRGSSS	binds
YRRRGAAS	binds
SKERGDLV	no binding
SKRRGSLS	binds
SKTKSDGS	no binding
VETEGAGA	no binding
SREAADGV	no binding
AETTDSWV	no binding
FGATSVSF	no binding
SARTDFWF	no binding

Variant	antigen binding call
ARAETDVY	no binding
DARGGSSS	no binding
YRRRSSSS	binds
YRRRGSVS	binds
YRRRGALS	binds
YRRRGSAS	binds
VTEENDGY	no binding
FAEGDDVY	no binding
ATTKSDVA	no binding
YARETDGA	no binding
DAGAADGA	no binding
YRRRGASS	binds
YRRRGSGS	binds
DAEATDVA	no binding
YRAKGSGD	binds
YRAKGAGD	binds
VAEKGAGD	no binding
YKEKGAVD	no binding
YREKGAGD	binds
YRAGTSGD	binds
DGGEGVVY	no binding
AKRGAFAD	no binding
VGGKNSVD	no binding
VKGRADAD	no binding

Variant	antigen binding call
YRRKGAGD	binds
YRAGSSGD	binds
YRAGASGD	binds
YAAGASVD	no binding
VKEADDVA	no binding
YRGRTSLD	binds
YRERSSLD	binds
VTEGGSVD	no binding
YREGGSLD	binds
YREGGSVD	binds
DAEGGSLD	no binding
VTTKSDVF	no binding
AETKGDVY	no binding
SAGEGDGV	no binding
AKKRGAWS	binds
AAKRGSWV	no binding
VKKRGAWS	binds
VKEKGAWV	no binding
VKEKGAWS	no binding
FAKRGAWS	no binding
YARGADGS	no binding
YKTRSAWS chain 1 M48I	no binding
FKKRGAWS	binds
AERRGSWS	no binding

Variant	antigen binding call
YKRGAAWS	binds
FKTEGFVS	no binding
DATGGDVF	no binding
YERTTDLS	no binding
VGGTSDGD	no binding
VTEEGDWV	no binding
ATKGAAVA	no binding
YEKGGAWS	no binding
YKKRGAWS	binds
VTTKSAGV	no binding
DAEATSLV	no binding
YRRGGSAA	binds
YRRGSSAA	binds
VTGEDDVD	no binding
VKAGDAAV	no binding
VKAGGDAV	no binding
VKARGSAF	binds
VKGRASAF	no binding
VKARGSAV	binds
VAARGAAV	no binding
VKARGAAV	binds
VEEEGSAV	no binding
VAARGDAA	no binding
SGREGDSA	no binding

Variant	antigen binding call
DGGGNVSD	no binding
DEGGTDWV	no binding
SAREGYSV	no binding
DEARNAGA	no binding
FRGRSSGV	binds
FRGRGSGV	binds
FRAGSSGV	binds
FRTRSSGV	binds
FRTADVGV	no binding
VTKGGSSA	no binding
SEKKADWA	no binding
VTTKSDVA	no binding
VRTEDDVY	no binding
SEGRGSGV	no binding
FKGRGSGV	binds
VGGTSSSV	no binding
VRGTGSAD	no binding
VRGEGSWD	binds
VRGTGSWD	binds
VRGTGDWD	no binding
YTEGDDGV	no binding
YTGGDDWV	no binding
DEGTDYAA	no binding
FKTGDAWS	no binding

Variant	antigen binding call
FKGRGDGS	no binding
FKGRGAGS	binds
FKGRGAWS	binds
DATGGDGA	no binding
YEGTGSAD	no binding
YKGGSSLD	binds
YTGTSSAD	no binding
DKGGSSLD	no binding
YKGGSSAD	binds
DATGGSSA	no binding
YKRGDAWD	binds
YKRGDAWA	binds
YTRGNAWA	no binding
YKRAAVWD	no binding
YRRGDFWA	no binding
YKRGSAWD	binds
VEGRGAVY	no binding
VKGTGVAY	no binding
VKGRGAAY	binds
YKGRGAAY	binds
